Screening results (PubChem)
In the library only some 2.3% were active in any assay of this set; here they are far more common.
Mcl-1 Bim block: inhibitors of Bim-Mcl-1 interaction, human | AID 1009 | hit rate 0.1% among 190,000 | Q07820 | Bead-based flow cytometry, Bim peptide-Mcl-1 binding | inhibition, % at 10 µM; in the data active = inhibition above about 40%;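 also: 0% = no compound tracer wells and 100% = peptide blocker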
Mcl1 Noxa PPI: Mcl-1/Noxa interaction inhibition; TR-FRET Mcl-1/Noxa peptide binding, 2 h; inhibition, % at 21.7 µM; hit rate 1.5% among 220,000; AID 1022;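 active = compounds that cut the protein-peptide binding signal by more than 50% relative to plate controls in a single-dose test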;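 also: His-tagged Mcl-1 with rhodamine Noxa BH3 peptide and terbium anti-His antibody; 0% = Mcl-1 plus Noxa peptide wells and 100% = peptide-only wells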
GLD-1 RNA inh: GLD-1-TGE RNA interaction inhibition (C. elegans). Q17339. inhibition, % at 5.96 µM. hit rate 0.44% among 320,000. purified GLD-1 + fluorescein TGE RNA, fluorescence polarization. AID 2280;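 active = percent inhibition above a per-plate cutoff, the plate mean of test compounds plus 3 SD, cut at about 30% in these data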;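 also: 0% = DMSO wells with GLD-1 and probe and 100% = wells lacking GLD-1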
Target sequence (Q17339 whole entry, looked up): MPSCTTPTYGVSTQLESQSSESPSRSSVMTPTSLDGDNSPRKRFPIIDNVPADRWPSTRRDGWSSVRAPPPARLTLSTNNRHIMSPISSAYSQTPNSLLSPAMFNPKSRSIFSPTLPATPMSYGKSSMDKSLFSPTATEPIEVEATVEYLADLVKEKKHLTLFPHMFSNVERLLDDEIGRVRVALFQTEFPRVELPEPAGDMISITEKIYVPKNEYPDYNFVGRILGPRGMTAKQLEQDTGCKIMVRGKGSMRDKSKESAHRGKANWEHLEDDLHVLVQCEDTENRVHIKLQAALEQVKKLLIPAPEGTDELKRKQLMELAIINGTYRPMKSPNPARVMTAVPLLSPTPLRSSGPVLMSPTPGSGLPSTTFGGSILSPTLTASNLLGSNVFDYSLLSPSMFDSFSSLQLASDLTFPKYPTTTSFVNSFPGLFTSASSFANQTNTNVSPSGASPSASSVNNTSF
Mcl1 Bid PPI: disrupts binding of human Mcl-1 to Bid peptide; Q07820; TR-FRET Mcl-1/Bid-Dy647 peptide binding, 1536-well; inhibition, % at 21.7 µM; hit rate 0.97% among 220,000; AID 1021;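 active = compounds that cut the binding signal by more than half at the single screening dose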;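 also: His-tagged Mcl-1 with europium anti-His antibody binding Bid BH3 peptide; 0% = Mcl-1 plus peptide wells and 100% = peptide-only wells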
BCLXL inh: inhibitors of human Bcl-xL | inhibition, % at 10.9 µM | GST-Bcl-xL / FITC-Bim BH3 peptide fluorescence polarization | Q07817 | AID 2129 | hit rate 0.7% among 320,000;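 active = inhibition above the mean of all tested compounds plus 3 SD, cutoff set per campaign, cut at about 30% in these data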;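 also: 0% = DMSO wells and 100% = unlabeled Bim-BH3 peptide competitor; inhibitors lower millipolarization by displacing the labeled peptide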
Target sequence (Q07817 whole entry, looked up): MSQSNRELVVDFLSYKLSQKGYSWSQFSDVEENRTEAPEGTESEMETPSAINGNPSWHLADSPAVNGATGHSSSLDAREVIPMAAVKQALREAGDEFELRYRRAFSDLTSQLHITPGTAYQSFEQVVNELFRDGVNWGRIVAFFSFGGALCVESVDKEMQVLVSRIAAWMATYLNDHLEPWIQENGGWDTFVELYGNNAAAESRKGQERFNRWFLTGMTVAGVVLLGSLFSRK
MCL1 BIM primary: MCL1-BIM-BH3 interaction inhibition (human). Q07820. GST-MCL1 / FITC-Bim-BH3 fluorescence polarization. inhibition, % at 10.9 µM. hit rate 0.68% among 320,000;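 active = inhibition above the mean inhibition of all tested compounds plus 3 SD, set per campaign, cut at about 40% in these data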;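 also: 0% = DMSO wells and 100% = unlabeled Bim-BH3 peptide control; higher means more loss of mP so more displacement of Bim peptide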
The depositor's hits bear a star; nt = no result shown.

SMILES | Mcl-1 Bim block | Mcl1 Noxa PPI | GLD-1 RNA inh | Mcl1 Bid PPI | BCLXL inh | MCL1 BIM primary
Cc1cccc(NC(=O)CN2C(=O)N/C(=C/c3cc(C)n(-c4ccncc4)c3C)C2=O)c1 | -3 | 37 | 0 | 81* | 0 | 3
O=C(O)c1cccc(NC2=C(Cl)C(=O)c3ccccc3C2=O)c1 | 6 | 87* | nt | 17 | nt | nt
CN(C)c1ccc(C(=O)Nc2nnc(-c3ccc(Cl)cc3)o2)cc1 | 0 | 69* | 4 | 48 | 2 | 15
Cc1ccccc1NS(=O)(=O)c1cc(C(=O)N2CCCC2)ccc1C | -3 | 3 | -2 | -16 | 48* | 0
CC(C)CC1NC(=S)N(C2CCCCC2)C1=O (configuration not stated) | 0 | 7 | 1 | -62 | 2 | 13
Cc1ncc(CO)c(/C=N/Nc2ccc(C(F)(F)F)cn2)c1O | nt | nt | 5 | nt | 40* | 43*
N#Cc1ccccc1Cn1c(-c2cscn2)nc2ccccc21 | 1 | 6 | 5 | 79* | 7 | 8
COc1cc(C2CC(=O)N3CN(c4ccccc4C)CSC3=C2C#N)cc(OC)c1OC (configuration not stated) | -4 | 17 | -1 | -21 | -5 | -4
CCOC1=C/C(=C/c2c(N)n3oc(C)cc3nc2=O)C=CC1=O | 1 | 24 | -4 | -42 | 0 | -2
O=C(CN(Cc1ccc(F)cc1)S(=O)(=O)c1ccccc1)N1CCCCC1 | -3 | 62* | 10 | -24 | 1 | 6
CC(C)NC(=S)N/N=C/c1sc(N2CCCCC2)nc1-c1cccs1 | -3 | -43 | -2 | -32 | -5 | -16
CN(C)c1oc(-c2ccccc2Cl)nc1P(=O)(c1ccccc1)c1ccccc1 | 0 | 64* | 2 | -12 | 6 | 5
Cc1cc(C)c(S(=O)(=O)Nc2cc(SCC(=O)O)c(O)c3ccccc23)cc1C | 0 | 82* | 12 | 29 | 19 | 27
COc1ccc(/C=C(\C#N)C(=O)Nc2cccc3ncccc23)cc1OC | nt | 55* | 0 | -38 | 17 | 18
CN(CC(=O)Nc1cccc(S(=O)(=O)N2CCOCC2)c1)CC(=O)Nc1ccc(Cl)c(C(F)(F)F)c1 | nt | nt | 3 | nt | -2 | -3
CC(C)Oc1ccc(C(=O)OCC(=O)c2ccc[nH]2)cc1 | nt | nt | 1 | nt | nt | nt
O=c1c(Cl)c(O)c2cccc3c4ccccc4n1c23 | -3 | 65* | 8 | 18 | 6 | 3
Cc1ccc(NCc2ccccc2O)cc1C | -1 | 17 | 7 | -43 | 4 | 1
O=C(O)c1ccccc1OCC1CCCO1 (configuration not stated) | nt | nt | -2 | nt | 3 | -5
Cc1ccc(C(=O)OCC(=O)Nc2ccccc2)cc1NC(=O)c1ccco1 | -7 | -7 | 5 | -11 | 1 | -9
Cc1ccc2nc(-c3ccccc3)cn2c1 | 2 | 18 | -5 | -1 | 1 | 3
CCN1CCN(C(=O)C(C)Sc2nc3nc(C)cc(C)n3n2)CC1 (configuration not stated) | nt | nt | 3 | nt | nt | nt
Cc1cccc(CCNC(=O)c2cc(S(=O)(=O)N3CCCCC3)c[nH]2)c1 | nt | nt | 2 | nt | 3 | 1
Cc1ncc(CO)c(/C=N/NC(=S)Nc2ccc(Cl)c(Cl)c2)c1O | -1 | 71* | 2 | -61 | 1 | -17
CS(=O)(=O)N1CCN(Cc2ccccc2C(F)(F)F)CC1 | -2 | 0 | -3 | -5 | -2 | 8
SMILES | Mcl-1 Bim block | Mcl1 Noxa PPI | GLD-1 RNA inh | Mcl1 Bid PPI | BCLXL inh | MCL1 BIM primary
CCOc1ccc(NC(=O)Cc2ccc(S(=O)(=O)N3CCOCC3)s2)cc1OCC | nt | nt | -15 | nt | 2 | -4
CC1=C(C(=O)Nc2cc(C(=O)N(C)Cc3ccccc3)ccc2C)SCCO1 | nt | nt | -3 | nt | 0 | 2
Cc1cccn2c(=O)c3cc(C(N)=S)c(=N)n(CCCN4CCOCC4)c3nc12 | 0 | 40 | -5 | 58* | 33* | 34
Cc1ccc(-c2cc(C(=O)N3CCN(c4ncccn4)CC3)c3cc(Br)ccc3n2)o1 | 4 | 79* | 3 | 21 | 7 | 18
Cc1nn(CC(=O)NC2CCC(C)CC2)c(C)c1[N+](=O)[O-] (configuration not stated) | nt | nt | 10 | nt | -4 | -4
CC(=O)c1cccc(NC(=O)Nc2cc3sccc3n2C)c1 | 0 | 71* | 2 | -32 | 26 | 28
CC(C)OC(=O)Cn1cnc2ccc(Br)cc2c1=O | -3 | 107* | 4 | 0 | 4 | -6
CCOC(=O)[C@@H]1[C@H]2COc3ccc(Br)cc3[C@H]2N2C(=O)N(c3ccc(Cl)cc3)C(=O)[C@]12C | nt | nt | 1 | nt | nt | nt
COc1cc(/C=N/n2c(COc3ccccc3)n[nH]c2=S)cc(Br)c1O | nt | nt | -4 | nt | 2 | -2
CCOc1ccc(OCC(=O)NCCc2nc3ccccc3[nH]2)cc1 | 1 | 24 | -2 | 0 | -2 | -3
O=C(c1ccco1)N(CCC(c1ccccc1)c1ccco1)Cc1ccco1 (configuration not stated) | 2 | 62* | -11 | -9 | 0 | 12
CC(C)[C@H](NC(=O)c1ccc(Cl)cc1Cl)C(=O)NNC(=O)c1ccco1 | nt | nt | 6 | nt | nt | nt
Cc1cccc2cc(C#N)c(NCCCNS(=O)(=O)c3ccc(Cl)cc3)nc12 | nt | -23 | 12 | -3 | -1 | -2
CSc1nc2ccc3nc(NC(=O)c4ccc(Cl)s4)sc3c2s1 | 1 | 52* | 4 | 66* | 1 | -1
COc1cc(/C=C2\CC/C(=C\c3cc(OC)c(O)c(OC)c3)C2=O)cc(OC)c1O | 17 | 101* | -41 | -2 | -31 | -56
CCOC(=O)c1c(NC(=O)CC(C)C)sc(C(C)=O)c1C | nt | -20 | 4 | 6 | 3 | 8
Cc1ccc(NS(=O)(=O)c2cccc(C(=O)O)c2)cc1S(=O)(=O)N1CCCCC1 | 12 | 72* | 6 | -40 | 6 | 8
O=C(CN1CCN(C(=O)c2ccco2)CC1)Nc1ccc(F)cc1F | nt | nt | 3 | nt | 2 | 1
O=C(CN1CCCc2ccccc21)NCc1ccc2c(c1)OCO2 | -3 | 11 | -51 | -23 | 47* | 52*
CCOC(=O)C1=C(CSc2nc3c(cc2C#N)CN(C)CC3)OC(N)=C(C#N)C1c1ccc(F)cc1 (configuration not stated) | 0 | 14 | 25 | -62 | 39* | 43*
Cc1ccc2sc(NNC(=O)c3cc(=O)c4ccccc4o3)nc2c1C | 1 | 66* | 0 | -25 | 2 | 15
NS(=O)(=O)c1ccc(NS(=O)(=O)c2ccc(NC(=O)c3ccc(-c4ccccc4)cc3)cc2)cc1 | 1 | 27 | 1 | 54* | 6 | 6
BrC(=C\c1ccccc1)/C=N/N1CCN(c2ccccc2)CC1 | 43* | 24 | -2 | -43 | 6 | -1
COc1ccc2[nH]c3c(c2c1)CCn1c-3nc2sc(C(=O)Nc3ccccc3)c(C)c2c1=O | 0 | 54* | nt | 75* | nt | nt
Cc1cc(N(CCO)CCO)ccc1C(c1ccc(N(CCO)CCO)cc1C)c1ccccc1Cl | 1 | 101* | 7 | 57* | 11 | 23
